Source: PMC11062922 (Nature Chemical Biology, 2023)
Like-named read-outs stand apart in the source and are kept apart here.

Tests used:
Design in all cases: species or system human, MV4-11 + K-562 + COLO205 + SK-N-BE2 + OVCAR-8
[1] = test system: COX5A; details: read-out: apparent Kd, compound concentrations: 100 nM and 1000 nM (sheet 'Samples'), n = 1
[2] = test system: DDR1; details: read-out: apparent Kd, compound concentrations: 100 nM and 1000 nM (sheet 'Samples'), n = 1
[3] = test system: DDR2; details: read-out: apparent Kd, compound concentrations: 100 nM and 1000 nM (sheet 'Samples'), n = 1
[4] = test system: FLT3; details: read-out: apparent Kd; compound concentrations: 100 nM and 1000 nM (sheet 'Samples'), CATDS: 0.12065000979252; n = 1
[5] = test system: NNT; details: read-out: apparent Kd; compound concentrations: 100 nM and 1000 nM (sheet 'Samples'), CATDS: 0.115819369976432; n = 1
[6] = test system: PDXK; details: read-out: apparent Kd; compound concentrations: 100 nM and 1000 nM (sheet 'Samples'), CATDS: 0.115099137531036; n = 1
[7] = test system: RET; details: read-out: apparent Kd; compound concentrations: 100 nM and 1000 nM (sheet 'Samples'), CATDS: 0.12937404694589899; n = 1
[8] = test system: ZAK; details: read-out: apparent Kd; compound concentrations: 100 nM and 1000 nM (sheet 'Samples'), CATDS: 8.61130704510496E-2; n = 1
[9] = test system: CSNK1D; details: read-out: apparent Kd, compound concentrations: 100 nM and 1000 nM (sheet 'Samples'), n = 1
[10] = test system: CSNK1E; details: read-out: apparent Kd, compound concentrations: 100 nM and 1000 nM (sheet 'Samples'), n = 1
[11] = test system: DYRK1A; details: read-out: apparent Kd; compound concentrations: 100 nM and 1000 nM (sheet 'Samples'), CATDS: 4.6782776774364397E-2; n = 1
[12] = test system: ILK; details: read-out: apparent Kd; compound concentrations: 100 nM and 1000 nM (sheet 'Samples'), CATDS: 4.86206826406465E-2; n = 1
[13] = test system: JAK2; details: read-out: apparent Kd; compound concentrations: 100 nM and 1000 nM (sheet 'Samples'), CATDS: 0.29618992494589602; n = 1
[14] = test system: MAPK10; details: read-out: apparent Kd, compound concentrations: 100 nM and 1000 nM (sheet 'Samples'), n = 1
[15] = test system: MAPK14; details: read-out: apparent Kd, compound concentrations: 100 nM and 1000 nM (sheet 'Samples'), n = 1
[16] = test system: MAPK8; details: read-out: apparent Kd, compound concentrations: 100 nM and 1000 nM (sheet 'Samples'), n = 1
[17] = test system: MAPK9; details: read-out: apparent Kd, compound concentrations: 100 nM and 1000 nM (sheet 'Samples'), n = 1
[18] = test system: MAPKAPK2; details: read-out: apparent Kd, compound concentrations: 100 nM and 1000 nM (sheet 'Samples'), n = 1
[19] = test system: NLK; details: read-out: apparent Kd, compound concentrations: 100 nM and 1000 nM (sheet 'Samples'), n = 1
[20] = test system: RIPK2; details: read-out: apparent Kd, compound concentrations: 100 nM and 1000 nM (sheet 'Samples'), n = 1
[21] = test system: CSNK1A1; details: read-out: apparent Kd; compound concentrations: 100 nM and 1000 nM (sheet 'Samples'), CATDS: 7.9796856628157303E-2; n = 1
[22] = test system: GAK; details: read-out: apparent Kd; compound concentrations: 100 nM and 1000 nM (sheet 'Samples'), CATDS: 4.3389501889838297E-2; n = 1
[23] = test system: MAPK11; details: read-out: apparent Kd; compound concentrations: 100 nM and 1000 nM (sheet 'Samples'), CATDS: 4.3828309846065103E-2; n = 1
[24] = test system: PIK3CD; details: read-out: apparent Kd; compound concentrations: 100 nM and 1000 nM (sheet 'Samples'), CATDS: 8.1619991171871006E-2; n = 1
[25] = test system: PIP4K2C; details: read-out: apparent Kd; compound concentrations: 100 nM and 1000 nM (sheet 'Samples'), CATDS: 4.0260686940240001E-2; n = 1
[26] = test system: CLK1; details: read-out: apparent Kd; compound concentrations: 100 nM and 1000 nM (sheet 'Samples'), CATDS: 8.2490921109223694E-2; n = 1
[27] = test system: CLK4; details: read-out: apparent Kd; compound concentrations: 100 nM and 1000 nM (sheet 'Samples'), CATDS: 9.1933960168397902E-2; n = 1
[28] = test system: FER; details: read-out: apparent Kd; compound concentrations: 100 nM and 1000 nM (sheet 'Samples'), CATDS: 0.191525182518377; n = 1
[29] = test system: FES; details: read-out: apparent Kd; compound concentrations: 100 nM and 1000 nM (sheet 'Samples'), CATDS: 0.141762780842772; n = 1
[30] = test system: IGF1R; details: read-out: apparent Kd; compound concentrations: 100 nM and 1000 nM (sheet 'Samples'), CATDS: 0.28711469302714299; n = 1
[31] = test system: INSR; details: read-out: apparent Kd; compound concentrations: 100 nM and 1000 nM (sheet 'Samples'), CATDS: 0.56670438264140999; n = 1
[32] = test system: PLK1; details: read-out: apparent Kd; compound concentrations: 100 nM and 1000 nM (sheet 'Samples'), CATDS: 8.4906950641747497E-2; n = 1
[33] = test system: PTK2; details: read-out: apparent Kd; compound concentrations: 100 nM and 1000 nM (sheet 'Samples'), CATDS: 8.5472412677607995E-2; n = 1

## COC(=O)Nc1nc2cc(Oc3ccc(NC(=O)Nc4cccc(Br)c4)cc3)ccc2[nH]1.Cl [GW694234A]
[1]; CATDS: 0.15625736744525701
  potency estimated from few doses: 463 nM
[2]; CATDS: 0.25244983438360302
  potency estimated from few doses: 217 nM
[3]; CATDS: 0.115124869581512
  potency estimated from few doses: 865 nM
[4]
  potency estimated from few doses: 777 nM
[5]
  potency estimated from few doses: 853 nM
[6]
  potency estimated from few doses: 865 nM
[7]
  potency estimated from few doses: 668 nM
[8]
  potency estimated from few doses: 2040 nM

## Clc1ccc(-c2nn3ncccc3c2-c2ccnc(Nc3ccc4c(c3)OCCO4)n2)cc1 [GW829116X]
[1]; CATDS: 5.4646770087593201E-2
  potency estimated from few doses: 1390 nM
[9]; CATDS: 7.5632586412137201E-2
  potency estimated from few doses: 637 nM
[10]; CATDS: 5.2875216757628997E-2
  potency estimated from few doses: 1530 nM
[2]; CATDS: 8.5854125332601505E-2
  potency estimated from few doses: 495 nM
[3]; CATDS: 5.1047862039129102E-2
  potency estimated from few doses: 1710 nM
[11]
  potency estimated from few doses: 2320 nM
[12]
  potency estimated from few doses: 2010 nM
[13]
  potency estimated from few doses: 72.6 nM
[14]; CATDS: 6.7537775874855099E-2
  potency estimated from few doses: 815 nM
[15]; CATDS: 7.0110586320851001E-2
  potency estimated from few doses: 749 nM
[16]; CATDS: 5.7180888411163297E-2
  potency estimated from few doses: 1230 nM
[17]; CATDS: 0.15745137005687401
  potency estimated from few doses: 177 nM
[18]; CATDS: 6.45632126081358E-2
  potency estimated from few doses: 904 nM
[19]; CATDS: 6.2213467797214997E-2
  potency estimated from few doses: 988 nM
[20]; CATDS: 7.3862527968221903E-2
  potency estimated from few doses: 670 nM

## CN1CCC(n2cnc(-c3ccc(F)cc3)c2-c2ccnc(NCCO)n2)CC1 [SB-226879]
[21]
  potency estimated from few doses: 91.2 nM
[9]; CATDS: 0.29962108595450698
  potency estimated from few doses: 6.97 nM
[10]; CATDS: 0.149531361707545
  potency estimated from few doses: 21.2 nM
[2]; CATDS: 4.0127184299889498E-2
  potency estimated from few doses: 2140 nM
[22]
  potency estimated from few doses: 1240 nM
[14]; CATDS: 7.1886071403025706E-2
  potency estimated from few doses: 126 nM
[23]
  potency estimated from few doses: 1170 nM
[15]; CATDS: 0.120722189423433
  potency estimated from few doses: 32.5 nM
[16]; CATDS: 4.3769759721199501E-2
  potency estimated from few doses: 1180 nM
[17]; CATDS: 6.64061265651648E-2
  potency estimated from few doses: 166 nM
[18]; CATDS: 0.113562081493031
  potency estimated from few doses: 37.1 nM
[19]; CATDS: 0.178729596227966
  potency estimated from few doses: 15.4 nM
[24]
  potency estimated from few doses: 85.3 nM
[25]
  potency estimated from few doses: 2090 nM
[20]; CATDS: 4.98304008841833E-2
  potency estimated from few doses: 572 nM

## COc1cc2c(cc1Nc1nc(Nc3ccsc3C(N)=O)c3cc[nH]c3n1)N(C(=O)CN(C)C)CCC2 [GSK2110236A]
[26]
  potency estimated from few doses: 1090 nM
[27]
  potency estimated from few doses: 641 nM
[28]
  potency estimated from few doses: 44.5 nM
[29]
  potency estimated from few doses: 115 nM
[30]
  potency estimated from few doses: 16.3 nM
[31]
  potency estimated from few doses: 4.73 nM
[32]
  potency estimated from few doses: 940 nM
[33]
  potency estimated from few doses: 909 nM
